Records with an inconclusive call do not appear. Active and inactive are the calls of the source. Unless noted, calls come from the whole dose curve; as a rule, active = well fitted curve in the direction sought with a large enough effect in the repeat runs; inconclusive = weak or mixed curves; inactive = no such curve, though single readings can be large; an effect the other way counts as inactive or inconclusive.
Tests used:
[1] = qHTS assay for small molecule agonists of the p53 signaling pathway (AID 651631; calls by dose curve; note: nearly all actives have a fitted effect of over 15% in size)
Method in brief: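 Readout was fluorescence from the LiveBLAzer FRET substrate, applied for 2 h at room temperature after 16 h compound exposure at 37 °C. Cells were the p53RE-bla HCT-116 line, with beta-lactamase driven by p53 response elements.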

[2] = qHTS assay for small molecules that induce genotoxicity in human embryonic kidney cells expressing luciferase-tagged ATAD5 (AID 651632); note: nearly all actives have a fitted effect of over 15% in size
Method in brief: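 DMSO vehicle served as the control. HEK293T reporter cells, 16 hr at 37C, then 30 min Amplite at room temperature; ATAD5 induction is measured as luciferase activity.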

[3] = qHTS assay for small molecule agonists of the p53 signaling pathway - cell viability (AID 651633; calls by dose curve; note: series mostly up to about 83 µM; nearly all actives have a fitted effect of over 30% in size)
Method in brief: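 Viability counter-read: CellTiter-Glo luminescence (30 min, room temperature) in the same p53RE-bla plates. These plates had been exposed to compounds for 16 h at 37 C.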

[4] = qHTS assay for small molecules that induce genotoxicity in human embryonic kidney cells expressing luciferase-tagged ATAD5 - cell viability (AID 651634; calls by dose curve; note: nearly all actives have a fitted effect of over 25% in size)
Method in brief: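 Here HEK293T cells with the ATAD5 luciferase reporter are incubated with test compounds for 15.5 hr, and cytotoxicity is then gauged by measuring protease activity in live cells using fluorescence.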

[5] = qHTS assay to test for compound auto fluorescence at 590 nm (red) in HepG2 cells (AID 720674)
Method in brief: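 1 hr compound incubation on HepG2 cells, 37 C, 5% CO2; plate read ex 540 nm / em 590 nm; intensities reported as Rose Bengal sodium equivalents.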

[6] = qHTS assay to test for compound auto fluorescence at 535 nm (green) in HepG2 cells (AID 720675)
[7] = qHTS assay to test for compound auto fluorescence at 460 nm (blue) in HEK293 cells (AID 720678)
Method in brief: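 Auto fluorescence in the blue band was quantified as triamterene equivalency. HEK293 cells were seeded at 2,000/well, dosed after a 4-5 hr attachment, and kept overnight at 37C before the 405/460 nm reading.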

[8] = qHTS assay to test for compound auto fluorescence at 590 nm (red) in HEK293 cells (AID 720679)
Method in brief: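 Autofluorescence equivalency to Rose Bengal sodium, 540/590nm, in HEK293 cells exposed overnight to 23 nL compound per well.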

[9] = qHTS assay to test for compound auto fluorescence at 460 nm (blue) in HEK293 cell free culture (AID 720681)
Method in brief: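 Blue fluorescence (Ex 405/Em 460 nm, triamterene-equivalent) was read immediately after pin transfer of compound or DMSO into medium (DMEM, 10% FBS) without cells.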

[10] = qHTS assay to test for compound auto fluorescence at 535 nm (green) in HEK293 cell free culture (AID 720682)
Method in brief: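 Compounds were pin-transferred into cell-free DMEM with 10% FBS, and green fluorescence was read at excitation 485 nm and emission 535 nm. Intensities were expressed as fluorescein-equivalent values.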

[11] = qHTS assay to test for compound auto fluorescence at 590 nm (red) in HEK293 cell free culture (AID 720683)
Method in brief: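 Red-channel autofluorescence of compounds in culture medium (DMEM, 10% FBS), no cells, measured at 540/590 nm. Rose Bengal sodium is the reference fluorophore for equivalence.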

[12] = qHTS assay to test for compound auto fluorescence at 590 nm (red) in HepG2 cell free culture (AID 720684)
Method in brief: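 Cell-free; medium MEM + 10% FBS; compound or DMSO added by pintool; read Ex 540/Em 590 nm; Rose Bengal sodium as red reference fluorophore.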

[13] = qHTS assay to test for compound auto fluorescence at 460 nm (blue) in HepG2 cell free culture (AID 720685)
Method in brief: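 Cell-free plates of MEM plus 10% FBS received 23 nL compound or DMSO vehicle; blue-channel (405/460 nm) intensity scored against triamterene as reference fluorophore.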

[14] = qHTS assay to test for compound auto fluorescence at 535 nm (green) in HepG2 cell free culture (AID 720686)
[15] = qHTS assay to test for compound auto fluorescence at 460 nm (blue) in HepG2 cells (AID 720687)
Method in brief: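 Blue-channel autofluorescence (Ex/Em 405/460 nm, triamterene-equivalent) was measured after 1 hr compound exposure at 37 C, 5% CO2. Cells were HepG2, plated overnight at 37 C in MEM plus 10% FBS.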

[16] = target: Glucocorticoid receptor (Homo sapiens) (UniProt P04150); test: qHTS assay to identify small molecule agonists of the glucocorticoid receptor (GR) signaling pathway (AID 720691; active = well fitted activation curve with a large enough effect in the signal ratio in the repeat runs, not every such curve was filed as active; the % refers to the signal ratio)
Chain of Glucocorticoid receptor (Homo sapiens) (P04150 whole entry, looked up): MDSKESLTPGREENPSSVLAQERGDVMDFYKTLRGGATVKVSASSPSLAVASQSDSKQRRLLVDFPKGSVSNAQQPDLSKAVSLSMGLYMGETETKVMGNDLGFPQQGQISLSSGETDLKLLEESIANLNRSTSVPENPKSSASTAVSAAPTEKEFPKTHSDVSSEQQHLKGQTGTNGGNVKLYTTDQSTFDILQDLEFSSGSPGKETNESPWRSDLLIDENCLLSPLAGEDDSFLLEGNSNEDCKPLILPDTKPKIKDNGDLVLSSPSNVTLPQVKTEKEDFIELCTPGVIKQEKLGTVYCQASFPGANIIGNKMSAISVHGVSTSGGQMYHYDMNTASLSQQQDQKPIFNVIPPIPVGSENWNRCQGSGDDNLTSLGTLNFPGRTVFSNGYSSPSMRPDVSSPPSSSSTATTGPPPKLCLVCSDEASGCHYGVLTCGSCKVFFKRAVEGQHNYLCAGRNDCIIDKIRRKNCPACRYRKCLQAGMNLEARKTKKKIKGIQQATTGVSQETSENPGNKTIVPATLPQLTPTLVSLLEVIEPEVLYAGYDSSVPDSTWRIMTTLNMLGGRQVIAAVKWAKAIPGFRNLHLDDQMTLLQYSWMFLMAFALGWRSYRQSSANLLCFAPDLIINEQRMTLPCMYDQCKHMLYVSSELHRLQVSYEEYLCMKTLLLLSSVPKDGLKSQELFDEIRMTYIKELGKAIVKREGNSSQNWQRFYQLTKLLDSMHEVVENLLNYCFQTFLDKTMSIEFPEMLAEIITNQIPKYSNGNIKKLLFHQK
Method in brief: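 Compounds in DMSO, alongside positive controls, were added to GR-bla HeLa reporter cells and incubated 18 h at 37 C; GRE-driven beta-lactamase was detected by fluorescence after 2 h with FRET substrate at room temperature.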

[17] = target: Glucocorticoid receptor (Homo sapiens) (UniProt P04150); test: qHTS assay to identify small molecule antagonists of the glucocorticoid receptor (GR) signaling pathway (AID 720692; active = well fitted inhibition curve with a large enough effect in the signal ratio in the repeat runs, not every such curve was filed as active; the % refers to the signal ratio)
Method in brief: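 In a 1536-well cell format, compounds were added 4 h after seeding GR-bla HeLa cells, together with dexamethasone at 5 nM final; reporter activity was measured by FRET-substrate fluorescence following 18 h at 37 C.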

[18] = qHTS assay to test for compound auto fluorescence at 535 nm (green) in HEK293 cells (AID 720680)
[19] = qHTS assay for small molecule disruptors of the mitochondrial membrane potential - cell viability (AID 720634; calls by dose curve;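 note: human HepG2 liver cancer cells; series mostly up to about 83 µM; nearly all actives have a fitted effect of over 20% in size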)
Method in brief: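 Viability of HepG2 cells is scored from ATP content by luminescence; cells are exposed to compound for 1 hr at 37 C and 5% CO2, then dosed with m-MPI dye before the CellTiter-Glo reagent.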

[20] = qHTS assay for small molecule disruptors of the mitochondrial membrane potential (AID 720635)
Method in brief: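 Mitochondrial membrane potential tracked with Mito-MPS dye, red aggregates (ex 540/em 590 nm) against green monomers (ex 490/em 535 nm). Compound treatment 1 hr at 37C, dye 30 min in HepG2.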
% is set by controls: 0 for no effect and ±100 for the full control effect.

CCC(=O)Nc1cccc(N)c1
inactive: Potency [1] | Potency [2] | Potency [3] | Potency [4] | outcome [5] | outcome [6] | Potency [7] | outcome [8] | Potency [9] | outcome [10] | outcome [11] | outcome [12] | Potency [13] | outcome [14] | Potency [15] | Potency [16] | Potency [17]

CC(=O)OC(C)(C)C
inactive: Potency [1] | Potency [2] | Potency [3] | Potency [4] | outcome [5] | outcome [6] | Potency [7] | outcome [8] | outcome [18] | Potency [9] | outcome [10] | outcome [11] | Potency [13] | outcome [14]

CCO[Si](CCCN=C=O)(OCC)OCC
inactive: Potency [1] | Potency [2] | Potency [3] | Potency [4] | outcome [5] | outcome [6] | outcome [8] | outcome [18] | Potency [9] | outcome [10] | outcome [11] | outcome [12] | Potency [13] | outcome [14] | Potency [15]

CC(C)c1cccc(C(C)C)c1N
inactive: Potency [2] | Potency [3] | Potency [4] | Potency [19] | Potency [20] | outcome [5] | outcome [6] | Potency [7] | outcome [8] | outcome [18] | Potency [9] | outcome [10] | outcome [11] | outcome [12] | Potency [13] | outcome [14] | Potency [15] | Potency [16] | Potency [17]

CC(C)=CCC/C(C)=C/C(=O)O
inactive: Potency [1] | Potency [2] | Potency [3] | Potency [4] | outcome [5] | outcome [6] | Potency [7] | outcome [8] | outcome [18] | Potency [9] | outcome [10] | outcome [11] | outcome [12] | Potency [13] | outcome [14] | Potency [15] | Potency [16] | Potency [17]

O=[N+]([O-])c1ccc(CCO)cc1
inactive: Potency [1] | Potency [2] | Potency [3] | Potency [4] | outcome [5] | outcome [6] | Potency [7] | outcome [8] | outcome [18] | Potency [9] | outcome [10] | outcome [11] | outcome [12] | Potency [13] | outcome [14] | Potency [15] | Potency [16] | Potency [17]

NS(=O)(=O)c1cc(C2(O)NC(=O)c3ccccc32)ccc1Cl (centres undefined)
inactive: Potency [1] | Potency [2] | Potency [3] | Potency [4] | fluorescence, relative to Rose Bengal [5] -0.645% [at 18.6 µM] | fluorescence, % of fluorescein control [6] 7.3e-05% [at 18.6 µM] | fluorescence, % of triamterene [7] -0.0194% [at 18.6 µM] | fluorescence, % of fluorescent control [8] 0.0283% [at 18.6 µM] | fluorescence, % of fluorescent control [9] -0.0547% [at 18.6 µM] | activity change [10] 0.0635% [at 18.6 µM] | fluorescence, % of fluorescent control [11] 0.411% [at 18.6 µM] | fluorescence, % of Rose Bengal [12] 0.348% [at 18.6 µM] | fluorescence, % of fluorescent control [13] 0.0381% [at 18.6 µM] | fluorescence, % of fluorescein control [14] 0.0502% [at 18.6 µM] | fluorescence, % of fluorescent control [15] -0.125% [at 18.6 µM] | Potency [16] | Potency [17]

CC(=O)CCc1ccc(O)cc1
inactive: Potency [1] | Potency [2] | Potency [3] | Potency [4] | outcome [5] | outcome [6] | Potency [7] | outcome [8] | outcome [18] | Potency [9] | outcome [10] | outcome [11] | outcome [12] | Potency [13] | outcome [14] | Potency [16]

From PubChem BioAssay (Tox21)
